Rows were chosen to be rich in hits. Some 28% of all compounds tested hit in one or more screens of this group.
CYP2C9 inhib = blocks human cytochrome P450 2C9; inhibition, % at 5 µM; P11712; 96,000 tested, 20% active; CYP2C9 Supersomes, luciferin-H conversion, luminescence;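 active = blocking of liver enzyme CYP2C9 beyond about 50% at 5 µM, limit read from the data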
CYP2C19 activ = increases human CYP2C19 enzyme activity; P33261; recombinant CYP2C19, luciferin-H EGE luminescence; stronger effect = higher value; 0 = fully inhibited enzyme, 1 = untreated enzyme; 96,000 tested, under 10 active; activation factor at 5 µM;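 active = activation factor of at least 2 at 5 µM in the primary screen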;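 also: 0 = wells with 2.5 mM tranylcypromine and 1 = vehicle-only wells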
Target sequence (P33261 whole entry, looked up): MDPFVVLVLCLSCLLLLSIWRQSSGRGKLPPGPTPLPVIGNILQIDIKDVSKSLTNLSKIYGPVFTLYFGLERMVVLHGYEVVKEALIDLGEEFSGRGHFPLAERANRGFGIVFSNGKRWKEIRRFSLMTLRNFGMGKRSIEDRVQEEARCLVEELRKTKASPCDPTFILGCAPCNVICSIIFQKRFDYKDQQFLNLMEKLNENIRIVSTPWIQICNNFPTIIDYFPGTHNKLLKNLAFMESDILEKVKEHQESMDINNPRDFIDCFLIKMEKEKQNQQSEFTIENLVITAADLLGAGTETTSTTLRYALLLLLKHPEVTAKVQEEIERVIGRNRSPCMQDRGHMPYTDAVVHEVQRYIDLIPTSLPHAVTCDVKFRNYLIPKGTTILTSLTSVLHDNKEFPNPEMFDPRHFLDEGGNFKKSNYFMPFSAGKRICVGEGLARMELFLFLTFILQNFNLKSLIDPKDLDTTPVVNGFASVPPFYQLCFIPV
Plk1 PBD FP = blocks phosphopeptide binding to human Plk1 polo box domain. P53350. Plk1 PBD phosphopeptide binding, fluorescence polarization. inhibition, %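 (tested at about 20 µM)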. 97,000 tested, 0.13% active. AID 693; in the data active = inhibition above about 34%, passing the limit was not always enough
CYP2C19 inhib = blocks human cytochrome P450 2C19. 96,000 tested, 21% active. CYP2C19 Supersomes, luciferin-H EGE luminescence, 30 min. AID 778. P33261. inhibition, % at 5 µM;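 active = CYP2C19 inhibition above a set limit at 5 µM in the primary screen, cut at about 50% in these data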;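 also: plate controls were negative control wells for no effect and 2.5 mM tranylcypromine positive control for full effect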
PLK1 kinase inh = inhibitors of human PLK1 kinase | P53350 | recombinant PLK1 kinase, TR-FRET peptide phosphorylation | inhibition, % at 10 µM | 97,000 tested, 0.53% active | AID 619;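 active = inhibition of 50% or more in the single-concentration screen; inactive = inhibition below 50%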;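 also: 0% = DMSO max control and 100% = H-89 dihydrochloride min control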
CYP2C9 act = CYP2C9 (human) activation; P11712; recombinant CYP2C9, luciferin-H conversion, luminescence; stronger effect = higher value; factor 1 = untreated enzyme, 0 = blocked; activation factor at 5 µM; 96,000 tested, 1.4% active; AID 1024;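 active = activation factor of 2 or more for CYP2C9 at a 5 µM dose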;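 also: 0 = sulfaphenazole-blocked wells and 1 = vehicle-only wells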
An asterisk follows results filed as active; / = no result given.

SMILES	CYP2C9 inhib	CYP2C19 activ	Plk1 PBD FP	CYP2C19 inhib	PLK1 kinase inh	CYP2C9 act
CCn1c(COc2cccc3ccccc23)nnc1SCC(=O)OC1CCCCC1	48	0.1	14	88*	-15	0.5
O=C(Nc1ccc2nc(-c3ccc(Br)o3)[nH]c2c1)c1ccco1	40	0.8	18	25	-13	0.6
CCCCN1C(=S)SC(C)(C)C1/[N+]([O-])=C/c1cccnc1 (stereo not drawn)	31	0.7	39	31	-5	0.7
COc1ccc(CN(C#N)c2nc(SC)nc(N(C)C)n2)cc1	-40	0.1	-4	89*	-6	1.4
C=CCNS(=O)(=O)c1sccc1/C=N/O	2	0.4	-14	60*	-7	1
CCOc1ccc(CNC(=O)NS(=O)(=O)c2ccc(OC)cc2)cc1	2	1.1	-22	-8	1	1
Cc1ccc(C)c(NC(=S)NNC(=O)c2csc3c2CCCC3)c1	-14	0.5	-3	50	-8	1.1
Cc1cc(NC(=O)c2cc3ccccc3oc2=O)no1	10	0.9	8	14	-14	0.9
COc1ccccc1C(=O)Nc1ccc(S(=O)(=O)Nc2cc(C)nc(C)n2)cc1	56*	1	-29	0	-13	0.4
CCCCC1(C)Cc2ccccc2C(=S)N1 (stereo not drawn)	7	0.7	-29	30	-6	0.9
Cc1cc(C)cc(Oc2nn[nH]n2)c1	3	1	2	-3	-2	1
O=C(CSC1=NCCS1)N1CCCC1	17	0.9	/	13	/	0.8
COc1ccc(/C=C/C(=O)N(C(C)C)C(C)C)cc1Br	-12	0.4	10	60*	-14	1.1
O=c1c2c(nc(NCCO)n1CC1CCCCC1)-c1ccccc1CC21CCCC1	100*	0.1	-42	93*	-9	0
CCOc1cc(C2C(C#N)=C(N)Oc3n[nH]c(C)c32)ccc1OCCN1CCOCC1 (stereo not drawn)	0	1	-4	3	-20	1
Cc1nc2cc(-c3ccc(Cl)cc3)nn2c(C)c1CCC(=O)NCc1ccco1	20	0.2	0	79*	8	0.8
O=c1c(C=NCCCn2ccnc2)c(-c2ccccc2)[nH]n1-c1nc2ccccc2s1	98*	0.1	-3	92*	-6	0
CCCCN(CCCNc1ncnc2nc[nH]c12)c1ccccc1	56*	0.8	/	19	/	0.4
CCc1nccn1S(=O)(=O)c1ccc(C)c(C)c1	-16	0.9	23	8	-14	1.2
Cc1nc(NC(=O)CC(C)C)sc1-c1csc(Nc2ccc(Cl)cc2Cl)n1	24	1	-8	1	-10	0.8
O=S(=O)(c1ccc(Cl)cc1)n1ccc2cccnc21	/	/	13	/	-5	/
Cc1cc2cc(CNC(=O)CC(C)C)ccc2n1C	-7	0.6	-24	38	-6	1.1
CCOC(=O)CCS(=O)(=O)c1nc(-c2ccccc2)cc(C(F)(F)F)n1	28	0.6	-6	42	-13	0.7
O=C1NC(=O)C2(COC3(CCCC3)OC2)S1	-1	1	-1	-2	-13	1
Cc1cccc(Nc2nc(-c3ccc4c(c3)OCCO4)cs2)c1	86*	0.5	17	49	-12	0.1
SMILES	CYP2C9 inhib	CYP2C19 activ	Plk1 PBD FP	CYP2C19 inhib	PLK1 kinase inh	CYP2C9 act
CO/N=C(/CNC(=O)c1ccc(Cl)cc1Cl)c1ccc(Cl)cc1	5	0.4	6	62*	-7	1
CCCCNC(=O)c1onc(CSc2ccc(F)c(F)c2)c1C(=O)O	73*	1	8	1	-18	0.3
CC(=O)c1c(C)oc2ccc(NS(=O)(=O)c3ccc(O)c(C(=O)O)c3)cc12	89*	0.5	-25	52*	-9	0.1
COC(=O)CSC1=C(C#N)C(c2cccc(F)c2)CC(=O)N1 (stereo not drawn)	44	0.7	-5	28	-10	0.6
CCOC(=O)c1sc(NS(=O)(=O)c2cc(C)ccc2C)nc1C	94*	0.6	-11	45	-10	0.1
CCCCNC(=O)c1onc(CSc2ccccc2)c1C(=O)O	57*	0.8	-3	19	-2	0.4
COC(=O)c1ccccc1NC(=O)CSc1nnc(CNS(=O)(=O)c2ccc(C)cc2)n1C	94*	0.5	-9	52*	-17	0.1

High-throughput results: PubChem BioAssay, several laboratories
